Screening results deposited in PubChem by several laboratories.
Most compounds without a hit are left out; they make up all but 1.2% or so of the library.
RN4220 kill = S. aureus RN4220 growth inhibition; OD600, 16 h; inhibition, % (test concentration not listed); 0.33% of 330,000 active; AID 1259311; in the data active means inhibition above about 85%;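 further: plate controls were untreated cells for no effect and reference antibiotic for full effect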
Vc quorum ag = induces V. cholerae light production without autoinducers. V. cholerae BH1578 lux reporter, luminescence, 6 h. activation, % at 18.7 µM. 0.16% of 350,000 active. AID 588436; in the data active means activation mostly above about 9.7%, no sharp cut-off; inconclusive means no clear call, values can overlap the other calls; inactive means mostly below about 3.7%
PfHsp40 rescue = restores yeast growth despite PfHsp40 toxicity. S. cerevisiae expressing PfHsp40, growth rescue, ATP luminescence. growth rescue, % at 12.5 µM. 0.68% of 340,000 active. AID 504582; in the data active means growth rescue above about 28%, passing the limit was not always enough; inconclusive means no clear call, values can overlap the other calls;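 further: yeast W303a lacking pdr1 and pdr3 grown in galactose medium; growth measured after three days at 30 °C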
Mtb bLac sens = beta-lactam sensitization of Mtb H37Rv; M. tuberculosis H37Rv growth with meropenem, percent inhibition; inhibition, % at 25 µM; 0.27% of 330,000 active; AID 434955; call rule not given here;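 further: growth measured after seven days incubation then overnight dye step; 0% = bacteria only wells and 100% = bacteria with antibiotic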
Sa ugtP lethal = growth inhibition of S. aureus ugtP deletion strain; S. aureus RN4220 ugtP deletion, OD600 growth, 16 h; growth inhibition, % (test concentration not listed); 0.54% of 330,000 active; AID 1259309; in the data active means growth inhibition above about 68%;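 further: plate controls were untreated wells for no effect and antibiotic for full effect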
An asterisk follows results filed as active; i = inactive; ? = inconclusive; . = not tested or not shown; ! = not confirmed by another sample.

SMILES	RN4220 kill	Vc quorum ag	PfHsp40 rescue	Mtb bLac sens	Sa ugtP lethal
O=C1NC(=O)/C(=C/c2ccccc2OCc2ccccc2)S1	63	0	2	7	62
Clc1ccc(C[n+]2csc3ccccc32)cc1	87*	0	0	-5	100*
O=C1CCN(Cc2ccc(Br)cc2)CCN1C(CO)c1ccccc1 (stereo unspecified)	2	.	.	.	-3
O=C(NCCC(=O)N1CCN(c2ccccc2F)CC1)c1ccco1	3	i	0	-14	5
Cc1cc(=O)oc2c(O)c(O)ccc12	.	i	-1	.	.
Cc1[nH]c(N=Nc2ccccc2)nc1N=Nc1ccccc1	.	i	80*	93	.
CN(CC(c1ccccc1)N(CC(Cc1ccccc1)N(CCc1ccccc1)N=O)N=O)N=O (stereo unspecified)	14	.	.	.	-9
C[C@H](N)C(=O)NC[C@H]1O[C@@H](n2cnc3c(N)ncnc32)[C@H](O)[C@@H]1O	3	2	-2	.	-3
O=C1C2C(c3ccc(F)cc3)N3C(=O)N(c4cccc(F)c4)C(=O)[C@@]3(Cc3ccccc3)C2C(=O)N1C1CCCCC1 (stereo partly specified)	6	.	.	.	-28
Cc1nnc(SCC(=O)NC2CC2)s1	-1	i	0	-19	3
CCCCn1nnnc1NCc1ccc(C)cc1	3	0	0	7	5
COc1ccc(-c2sc3ccc(OC)cc3c2C#CCCO)cc1	.	0	46*	99	.
O=C(O)c1ccc2[nH]c3c(c2c1)CCCC3	1	-1	35*	-9	-5
O=C(N/N=C(\c1ccccc1)c1cccnc1)c1ccc(O)cc1	.	0	-1	2	.
O=C1C2C(c3ccc(F)cc3)N3C(=O)N(c4ccc(C(F)(F)F)cc4)C(=O)[C@@]3(Cc3ccccc3)C2C(=O)N1C1CCCCC1 (stereo partly specified)	0	.	.	.	-29
Cc1nnc(SCC(=O)NCc2cccs2)n1-c1ccccc1	2	i	2	-4	4
Cc1ccc2nc(N3C(=O)C(O)=C(C(=O)c4ccc(C)o4)C3c3ccc(O)cc3)sc2c1 (stereo unspecified)	44	-1	-1	57	87*
CCOC(=O)[C@@H]1[C@H]2COc3cc(OC)ccc3[C@H]2N2C(=O)N(c3ccc(C(F)(F)F)cc3)C(=O)[C@]12C	.	-10	193*	100	.
Clc1ccc(C(c2ccccc2Cl)C(Cl)Cl)cc1 (stereo unspecified)	-9	0	7	3	93*
Brc1ccc2[nH]c3c(N4CCc5ccccc5C4)ncnc3c2c1	72	.	.	99	97*
O=C(NCc1ccccn1)C(=O)NN=Cc1ccc2c(c1)OCO2	9	.	.	.	18
CCOc1cccc(CNc2nnnn2C)c1	0	6	1	0	12
COC(=O)c1ccc([C@H](NC(=O)c2ccco2)[C@]2(C)C[C@H]2C2CCCCC2)cc1	.	0	68*	36	.
CSc1ccccc1N=CC1=C(O)CC(C)(C)CC1=O	1	18*	0	2	1
CC(C)CC1CN=C(Nc2ccccc2)N1CCCC1CCCC1 (stereo unspecified)	1	.	.	.	5
CCCCOC(=O)/C=C/c1ccc(OC(=O)OC)c(OC(=O)OC)c1	5	0	287*	7	5
CCOC(=O)C1C2COc3ccccc3C2N2C(=O)N(c3ccc(C(F)(F)F)cc3)C(=O)[C@]12C (stereo partly specified)	101*!	.	.	.	100*!
Cc1[nH]n(-c2cccc3ccccc23)c(=O)c1/C=N/NC(=O)c1cccc([N+](=O)[O-])c1	.	0	83*	11	.
Oc1c(Br)cc(Br)c2cccnc12	.	1	148*	.	.
